Common to all, as to experiment: DAPPL (digital affinity profiling via proximity ligation, sequencing); 10 mM Tris-HCl pH 7.5, 50 mM NaCl, 1 mM DTT, 4% glycerol, room temperature, 30 min; GST-TFs on glutathione beads, 16-mer random dsDNA library, 0.1% formaldehyde crosslink after washing; high values mean tight binding
Common to all, as to details: protein: recombinant; tags: N-terminal GST; dsDNA, one strand shown

For one assay, the target named is T1, FLI1 (Homo sapiens, UniProt Q01543 1-452).
T1 sequence: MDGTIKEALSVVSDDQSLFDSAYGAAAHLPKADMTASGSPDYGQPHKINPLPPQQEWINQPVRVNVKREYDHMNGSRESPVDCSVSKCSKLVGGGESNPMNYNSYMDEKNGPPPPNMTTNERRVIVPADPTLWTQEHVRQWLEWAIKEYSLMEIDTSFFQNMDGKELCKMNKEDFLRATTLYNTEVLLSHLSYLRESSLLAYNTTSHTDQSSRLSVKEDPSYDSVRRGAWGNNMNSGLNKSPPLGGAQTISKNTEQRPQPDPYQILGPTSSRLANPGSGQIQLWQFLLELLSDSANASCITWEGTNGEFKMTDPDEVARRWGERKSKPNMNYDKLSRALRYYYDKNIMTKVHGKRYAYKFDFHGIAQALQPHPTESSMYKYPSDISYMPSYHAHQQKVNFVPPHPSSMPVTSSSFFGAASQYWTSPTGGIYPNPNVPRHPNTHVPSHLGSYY
The method, boiled down: (§1)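 Pools of DNA-barcoded human transcription factors, expressed in yeast as GST fusions on glutathione beads and combined with a tag-only sample, were incubated with 200 nmole of a 16-mer random double-stranded DNA library. Incubation took 30 min at room temperature in Tris/NaCl/DTT/glycerol buffer and was followed by washing, 0.1% formaldehyde crosslinking, proximity ligation (BsaI/T4 ligase, 1 h, 37 °C), PCR amplification and sequencing on an Illumina NextSeq500. Binding signal is the ratio of a hexamer's read frequency for a factor to its frequency for the tag-only sample.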

The target of a further assay is T2, ELK1 (Homo sapiens, UniProt P19419 1-428).
T2 sequence: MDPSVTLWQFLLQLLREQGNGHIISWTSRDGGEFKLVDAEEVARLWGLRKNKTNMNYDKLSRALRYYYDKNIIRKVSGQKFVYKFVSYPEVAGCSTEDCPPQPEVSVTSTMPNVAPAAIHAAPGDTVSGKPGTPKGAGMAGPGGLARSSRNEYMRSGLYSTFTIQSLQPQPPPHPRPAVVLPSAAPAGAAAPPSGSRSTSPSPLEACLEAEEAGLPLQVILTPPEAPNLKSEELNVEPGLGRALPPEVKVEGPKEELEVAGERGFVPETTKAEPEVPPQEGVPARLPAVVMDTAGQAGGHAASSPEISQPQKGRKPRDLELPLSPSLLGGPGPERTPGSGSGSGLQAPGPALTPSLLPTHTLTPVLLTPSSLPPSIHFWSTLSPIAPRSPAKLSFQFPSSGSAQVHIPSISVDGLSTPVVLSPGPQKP
The method, boiled down: as §1

The target in a further assay is T3, GABPA (Homo sapiens, UniProt Q06546 1-454).
T3 sequence: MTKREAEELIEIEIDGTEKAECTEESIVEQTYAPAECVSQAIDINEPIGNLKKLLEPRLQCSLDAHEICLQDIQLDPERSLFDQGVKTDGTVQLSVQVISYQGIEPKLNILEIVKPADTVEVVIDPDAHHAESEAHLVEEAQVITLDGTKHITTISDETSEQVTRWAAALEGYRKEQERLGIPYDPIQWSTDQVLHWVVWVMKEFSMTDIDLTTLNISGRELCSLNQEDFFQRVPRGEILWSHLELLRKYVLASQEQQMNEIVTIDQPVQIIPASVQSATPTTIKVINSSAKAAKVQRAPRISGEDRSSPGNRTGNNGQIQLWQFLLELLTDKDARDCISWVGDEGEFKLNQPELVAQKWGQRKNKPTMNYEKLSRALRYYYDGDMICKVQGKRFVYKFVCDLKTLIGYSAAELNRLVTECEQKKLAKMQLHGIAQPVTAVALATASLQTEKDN
The method, boiled down: as §1

A further assay addresses T4, ERG (Homo sapiens, UniProt P11308 1-479).
T4 sequence: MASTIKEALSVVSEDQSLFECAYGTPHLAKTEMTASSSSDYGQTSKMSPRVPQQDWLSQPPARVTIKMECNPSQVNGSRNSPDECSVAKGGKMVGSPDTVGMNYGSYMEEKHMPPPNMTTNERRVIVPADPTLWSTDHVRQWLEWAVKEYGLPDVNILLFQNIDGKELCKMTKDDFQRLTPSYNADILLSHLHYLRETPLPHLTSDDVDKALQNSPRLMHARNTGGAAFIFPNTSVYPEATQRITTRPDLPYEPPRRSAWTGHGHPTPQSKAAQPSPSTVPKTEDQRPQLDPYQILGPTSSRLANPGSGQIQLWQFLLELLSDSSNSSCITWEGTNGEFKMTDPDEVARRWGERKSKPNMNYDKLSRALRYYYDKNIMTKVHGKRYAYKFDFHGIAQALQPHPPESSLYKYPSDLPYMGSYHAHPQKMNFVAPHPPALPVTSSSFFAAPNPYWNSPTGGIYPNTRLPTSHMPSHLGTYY
The method, boiled down:
as §1

In the next assay the target is ELF1 (Homo sapiens, UniProt P32519 1-619). Put shortly:
as §1

Another assay addresses T5, EHF (Homo sapiens, UniProt Q9NZC4 1-300).
T5 sequence: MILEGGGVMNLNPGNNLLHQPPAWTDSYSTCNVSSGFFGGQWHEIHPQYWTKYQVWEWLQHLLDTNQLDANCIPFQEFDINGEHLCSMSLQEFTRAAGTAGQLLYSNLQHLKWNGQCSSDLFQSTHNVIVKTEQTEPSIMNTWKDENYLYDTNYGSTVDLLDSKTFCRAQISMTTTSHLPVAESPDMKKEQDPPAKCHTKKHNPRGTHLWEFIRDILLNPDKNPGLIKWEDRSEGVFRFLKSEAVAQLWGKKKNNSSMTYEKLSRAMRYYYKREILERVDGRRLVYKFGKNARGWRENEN
The method, boiled down:
as §1

In a further assay the target is SPI1 (Homo sapiens, UniProt P17947 1-270). Put shortly:
as §1

The target in the next assay is SPIB (Homo sapiens, UniProt Q01892 1-262). Put shortly: as §1
SPIB, sequence (Q01892 whole entry): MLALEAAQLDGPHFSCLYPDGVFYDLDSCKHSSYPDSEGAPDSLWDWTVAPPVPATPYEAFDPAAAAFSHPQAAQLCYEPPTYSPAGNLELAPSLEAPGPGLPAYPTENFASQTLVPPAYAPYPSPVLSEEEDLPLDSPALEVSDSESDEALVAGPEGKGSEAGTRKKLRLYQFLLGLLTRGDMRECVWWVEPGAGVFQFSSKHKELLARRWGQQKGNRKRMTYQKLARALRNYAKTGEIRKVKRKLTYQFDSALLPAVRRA
Another assay concerns the target T6, FEV (Homo sapiens, UniProt Q99581 1-238).
T6 sequence: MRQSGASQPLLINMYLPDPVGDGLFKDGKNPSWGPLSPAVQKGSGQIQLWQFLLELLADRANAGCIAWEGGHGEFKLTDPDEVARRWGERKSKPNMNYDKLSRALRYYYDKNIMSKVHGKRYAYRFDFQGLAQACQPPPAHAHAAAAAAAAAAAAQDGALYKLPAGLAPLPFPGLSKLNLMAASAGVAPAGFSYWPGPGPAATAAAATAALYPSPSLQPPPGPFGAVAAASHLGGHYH
The method, boiled down:
as §1

The target of a further assay is ETV5 (Homo sapiens, UniProt P41161 1-510). Put shortly:
as §1

For a further assay, the target named is T7, SPIC (Homo sapiens, UniProt Q8N5J4 1-248).
T7 sequence: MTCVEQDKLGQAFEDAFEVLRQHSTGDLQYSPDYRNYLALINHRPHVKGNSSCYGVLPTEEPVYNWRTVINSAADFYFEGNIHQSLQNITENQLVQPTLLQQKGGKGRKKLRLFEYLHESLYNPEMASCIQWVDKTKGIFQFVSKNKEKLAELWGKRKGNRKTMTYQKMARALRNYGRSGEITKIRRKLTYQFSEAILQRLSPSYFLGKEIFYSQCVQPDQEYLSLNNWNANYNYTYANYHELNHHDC
The method, boiled down:
as §1

Another assay deals with ELF4 (Homo sapiens, UniProt Q99607 1-663). The method, boiled down:
as §1

The target of the next assay is ETV1 (Homo sapiens, UniProt P50549 1-477). Put shortly:
as §1

In another assay the target is T8, ERF (Homo sapiens, UniProt P50548 1-548).
T8 sequence: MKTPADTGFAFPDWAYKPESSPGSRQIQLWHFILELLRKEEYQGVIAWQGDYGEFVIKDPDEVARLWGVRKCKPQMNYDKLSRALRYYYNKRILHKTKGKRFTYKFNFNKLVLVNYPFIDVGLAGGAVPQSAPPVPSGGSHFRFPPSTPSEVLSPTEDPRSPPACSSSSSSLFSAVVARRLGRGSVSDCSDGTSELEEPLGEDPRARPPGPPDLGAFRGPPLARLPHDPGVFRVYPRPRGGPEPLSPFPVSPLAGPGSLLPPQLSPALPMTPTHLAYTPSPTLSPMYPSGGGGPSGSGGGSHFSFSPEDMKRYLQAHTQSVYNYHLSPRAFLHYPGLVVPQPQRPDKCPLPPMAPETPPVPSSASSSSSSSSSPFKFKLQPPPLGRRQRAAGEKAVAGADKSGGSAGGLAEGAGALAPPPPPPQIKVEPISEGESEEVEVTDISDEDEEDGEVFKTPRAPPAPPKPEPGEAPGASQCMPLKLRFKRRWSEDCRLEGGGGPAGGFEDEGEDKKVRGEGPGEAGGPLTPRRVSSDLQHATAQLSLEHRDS
The method, boiled down:
as §1

A further assay has as its target T9, ETV3L (Homo sapiens, UniProt Q6ZN32 1-361).
T9 sequence: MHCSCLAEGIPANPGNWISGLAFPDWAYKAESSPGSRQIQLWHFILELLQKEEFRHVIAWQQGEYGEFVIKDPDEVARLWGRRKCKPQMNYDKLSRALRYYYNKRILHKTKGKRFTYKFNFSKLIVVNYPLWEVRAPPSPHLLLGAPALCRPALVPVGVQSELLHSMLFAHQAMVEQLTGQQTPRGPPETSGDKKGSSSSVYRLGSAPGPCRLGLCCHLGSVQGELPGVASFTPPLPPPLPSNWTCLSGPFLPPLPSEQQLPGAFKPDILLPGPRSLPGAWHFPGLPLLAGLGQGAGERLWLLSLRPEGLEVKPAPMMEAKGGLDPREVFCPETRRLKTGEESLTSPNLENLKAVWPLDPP
The method, boiled down:
as §1

A further assay concerns the target T10, ETS2 (Homo sapiens, UniProt P15036 1-469).
T10 sequence: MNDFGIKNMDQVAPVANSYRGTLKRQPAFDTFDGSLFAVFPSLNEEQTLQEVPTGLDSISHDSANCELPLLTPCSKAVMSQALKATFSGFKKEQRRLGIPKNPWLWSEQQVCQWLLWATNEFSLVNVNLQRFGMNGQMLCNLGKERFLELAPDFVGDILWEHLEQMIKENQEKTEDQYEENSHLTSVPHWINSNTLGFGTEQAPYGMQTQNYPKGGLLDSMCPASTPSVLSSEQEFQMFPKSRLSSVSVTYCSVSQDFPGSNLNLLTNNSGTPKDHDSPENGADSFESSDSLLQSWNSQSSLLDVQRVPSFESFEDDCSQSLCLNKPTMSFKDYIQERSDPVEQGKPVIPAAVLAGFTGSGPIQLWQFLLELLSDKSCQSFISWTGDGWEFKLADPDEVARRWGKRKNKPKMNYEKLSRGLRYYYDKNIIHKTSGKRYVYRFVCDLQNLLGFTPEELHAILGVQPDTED
The method, boiled down:
as §1

Another assay addresses T11, ELF5 (Homo sapiens, UniProt Q9UKW6-2 1-255).
T11 sequence: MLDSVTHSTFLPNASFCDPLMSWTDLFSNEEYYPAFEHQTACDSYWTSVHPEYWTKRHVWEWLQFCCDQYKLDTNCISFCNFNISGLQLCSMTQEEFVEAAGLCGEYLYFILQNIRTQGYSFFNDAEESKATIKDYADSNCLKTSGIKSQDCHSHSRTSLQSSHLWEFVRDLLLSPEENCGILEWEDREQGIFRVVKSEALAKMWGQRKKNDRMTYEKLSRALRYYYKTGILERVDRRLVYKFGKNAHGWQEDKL
The method, boiled down: as §1

Another assay deals with T12, ETV3 (Homo sapiens, UniProt P41162-2 1-143).
T12 sequence: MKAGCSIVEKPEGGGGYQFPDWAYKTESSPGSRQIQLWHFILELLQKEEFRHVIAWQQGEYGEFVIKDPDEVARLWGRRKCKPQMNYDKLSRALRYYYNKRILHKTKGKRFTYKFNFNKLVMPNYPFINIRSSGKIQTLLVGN
Put shortly:
as §1

The target in the next assay is ETV6 (Homo sapiens, UniProt P41212 1-452). The method, boiled down: as §1
ETV6, sequence (P41212 whole entry): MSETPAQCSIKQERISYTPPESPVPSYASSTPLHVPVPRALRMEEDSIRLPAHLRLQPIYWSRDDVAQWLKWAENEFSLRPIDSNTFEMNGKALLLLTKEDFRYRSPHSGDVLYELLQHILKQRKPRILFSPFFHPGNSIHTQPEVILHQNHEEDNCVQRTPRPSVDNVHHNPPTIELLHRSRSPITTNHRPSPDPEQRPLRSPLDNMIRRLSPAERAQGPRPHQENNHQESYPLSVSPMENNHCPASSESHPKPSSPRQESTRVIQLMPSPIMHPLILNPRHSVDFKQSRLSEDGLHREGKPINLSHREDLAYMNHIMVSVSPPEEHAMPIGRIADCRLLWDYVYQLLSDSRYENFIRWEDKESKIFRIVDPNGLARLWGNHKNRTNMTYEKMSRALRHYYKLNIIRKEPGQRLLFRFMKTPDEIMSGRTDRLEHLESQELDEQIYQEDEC

Here are results for 1 sequence from article PMC7862700, “An all-to-all approach to the identification of sequence-specific readers for epigenetic DNA modifications on cytosine”.

ETV5, sequence (P41161 whole entry): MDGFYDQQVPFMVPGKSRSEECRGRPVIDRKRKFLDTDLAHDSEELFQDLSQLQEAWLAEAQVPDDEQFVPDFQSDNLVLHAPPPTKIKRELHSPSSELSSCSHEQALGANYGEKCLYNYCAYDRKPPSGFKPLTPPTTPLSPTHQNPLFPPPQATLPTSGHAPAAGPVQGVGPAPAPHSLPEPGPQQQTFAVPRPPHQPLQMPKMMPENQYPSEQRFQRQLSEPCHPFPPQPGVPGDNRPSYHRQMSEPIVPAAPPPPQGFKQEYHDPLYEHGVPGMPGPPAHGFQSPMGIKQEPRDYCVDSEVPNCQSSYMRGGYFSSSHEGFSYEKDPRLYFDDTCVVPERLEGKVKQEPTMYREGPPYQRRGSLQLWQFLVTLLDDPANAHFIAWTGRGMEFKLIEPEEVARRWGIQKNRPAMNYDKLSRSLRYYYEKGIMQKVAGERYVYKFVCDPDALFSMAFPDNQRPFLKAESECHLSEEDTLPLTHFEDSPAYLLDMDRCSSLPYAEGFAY
ELF4, sequence (Q99607 whole entry): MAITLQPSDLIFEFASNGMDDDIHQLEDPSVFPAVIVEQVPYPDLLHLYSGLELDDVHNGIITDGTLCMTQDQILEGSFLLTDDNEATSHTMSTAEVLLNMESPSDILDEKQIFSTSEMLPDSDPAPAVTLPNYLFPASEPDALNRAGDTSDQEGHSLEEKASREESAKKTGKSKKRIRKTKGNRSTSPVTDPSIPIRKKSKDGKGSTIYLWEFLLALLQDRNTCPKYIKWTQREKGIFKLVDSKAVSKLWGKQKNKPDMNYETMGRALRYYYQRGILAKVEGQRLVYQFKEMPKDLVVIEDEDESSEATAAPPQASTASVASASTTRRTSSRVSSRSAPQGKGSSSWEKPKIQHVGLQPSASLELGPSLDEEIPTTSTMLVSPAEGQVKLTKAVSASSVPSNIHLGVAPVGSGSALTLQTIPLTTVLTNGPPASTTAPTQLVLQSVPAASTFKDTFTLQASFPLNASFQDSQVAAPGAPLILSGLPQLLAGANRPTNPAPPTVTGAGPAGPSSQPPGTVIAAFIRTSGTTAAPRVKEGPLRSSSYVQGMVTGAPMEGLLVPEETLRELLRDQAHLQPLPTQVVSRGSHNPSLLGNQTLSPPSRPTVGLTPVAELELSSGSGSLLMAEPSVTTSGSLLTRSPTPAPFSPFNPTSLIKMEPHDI
ETV1, sequence (P50549 whole entry): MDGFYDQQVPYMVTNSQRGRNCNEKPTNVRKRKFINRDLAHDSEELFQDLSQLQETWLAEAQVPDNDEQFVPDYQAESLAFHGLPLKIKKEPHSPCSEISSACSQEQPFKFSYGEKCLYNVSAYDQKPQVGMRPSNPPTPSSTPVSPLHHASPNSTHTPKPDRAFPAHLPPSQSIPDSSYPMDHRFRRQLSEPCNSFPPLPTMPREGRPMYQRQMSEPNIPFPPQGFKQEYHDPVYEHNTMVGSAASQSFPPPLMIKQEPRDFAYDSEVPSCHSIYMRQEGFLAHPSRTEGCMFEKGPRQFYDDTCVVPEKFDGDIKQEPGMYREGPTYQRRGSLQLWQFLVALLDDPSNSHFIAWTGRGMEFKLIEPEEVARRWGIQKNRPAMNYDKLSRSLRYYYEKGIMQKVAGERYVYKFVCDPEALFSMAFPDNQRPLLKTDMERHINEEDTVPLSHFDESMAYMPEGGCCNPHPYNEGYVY
ELF1, sequence (P32519 whole entry): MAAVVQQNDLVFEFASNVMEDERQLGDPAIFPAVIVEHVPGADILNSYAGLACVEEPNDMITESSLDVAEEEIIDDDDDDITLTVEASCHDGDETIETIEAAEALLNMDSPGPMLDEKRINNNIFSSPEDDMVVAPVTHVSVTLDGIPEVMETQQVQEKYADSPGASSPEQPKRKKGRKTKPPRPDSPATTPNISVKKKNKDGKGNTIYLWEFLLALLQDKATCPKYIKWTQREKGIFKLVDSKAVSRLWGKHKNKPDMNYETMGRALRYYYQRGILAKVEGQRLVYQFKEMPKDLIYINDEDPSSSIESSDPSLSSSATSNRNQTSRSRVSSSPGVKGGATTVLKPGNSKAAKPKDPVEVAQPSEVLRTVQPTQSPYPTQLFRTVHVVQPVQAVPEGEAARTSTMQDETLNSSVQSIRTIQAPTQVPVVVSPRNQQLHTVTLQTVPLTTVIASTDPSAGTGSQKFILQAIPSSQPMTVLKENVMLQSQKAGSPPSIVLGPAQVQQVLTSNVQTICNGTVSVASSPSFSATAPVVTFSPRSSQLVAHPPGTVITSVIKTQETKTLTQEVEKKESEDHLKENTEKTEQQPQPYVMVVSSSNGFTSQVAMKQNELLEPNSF

As to CTGCGG, the binding signal was 1.23 fold enrichment (6-mer frequency, TF over GST control) in the assay with FLI1; 1.26 fold enrichment (6-mer frequency, TF over GST control) with ELK1; 1.05 fold enrichment (6-mer frequency, TF over GST control) with GABPA; 1.1 fold enrichment (6-mer frequency, TF over GST control) in the assay with ERG; 1.18 fold enrichment (6-mer frequency, TF over GST control) in the assay with ELF1; 1.3 fold enrichment (6-mer frequency, TF over GST control) with EHF. Also, the binding signal in the assay with SPI1 is 1.03 fold enrichment (6-mer frequency, TF over GST control); with SPIB, 1.09 fold enrichment (6-mer frequency, TF over GST control); in the assay with FEV it was 1.07 fold enrichment (6-mer frequency, TF over GST control); with ETV5, 1.16 fold enrichment (6-mer frequency, TF over GST control); with SPIC it was 1.06 fold enrichment (6-mer frequency, TF over GST control); with ELF4, 1.14 fold enrichment (6-mer frequency, TF over GST control). Moreover, the binding signal was 1.15 fold enrichment (6-mer frequency, TF over GST control) with ETV1; 1.04 fold enrichment (6-mer frequency, TF over GST control) with ERF; 1.17 fold enrichment (6-mer frequency, TF over GST control) with ETV3L; 1.12 fold enrichment (6-mer frequency, TF over GST control) with ETS2; 1.06 fold enrichment (6-mer frequency, TF over GST control) with ELF5; 1.14 fold enrichment (6-mer frequency, TF over GST control) with ETV3. Further, the binding signal with ETV6 was 1.09 fold enrichment (6-mer frequency, TF over GST control).
